# PubChem BioAssay AID2501 (Southern Research Specialized Biocontainment Screening …, 2010)
# Among all 2,200 compounds or so, about 1,200 (55%) were called active. Cut-off not given; nearly all actives show IC50 up to about 92 µM. The set was probably picked from earlier hits. The list shows a part of the results.
# Test: counter assay for TAg ATPase ADP read-out – biochemical, ADP-Hunter, fluorescence, counter-screen (AID 2501);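 further: purified T antigen ATPase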
# Conditions: series mostly up to 100 µM
row,Structure (SMILES),IC50
1,O=C(CCc1ccc(O)c(O)c1)NNC(=S)Nc1ccc(Br)cc1Cl,19.5 µM (active)
2,O=C1CCCC2=C1C(c1ccc(Br)cc1)c1c([nH]c(=S)[nH]c1=O)N2 (centres undefined),92 µM (active)
3,CSc1nnc(-c2ccc(O)cc2)n1C,27.5 µM (active)
4,Oc1ccc(/C=N/NC(=S)NCCN2CCOCC2)c(O)c1,4.25 µM (active)
5,COc1cc(/C=C2/C(=O)NN(c3ccc(Cl)cc3)C2=O)ccc1OC(=O)c1ccco1,80 µM (active)
6,Cc1ccc(C)n1-c1ccncc1,inactive
7,CC(C)(C)CC(=O)NC(=S)Nc1ccccc1[N+](=O)[O-],inactive
8,COC(=O)/C(=C/Nc1ccc(O)cc1)[N+](=O)[O-],3.8 µM (active)
9,C/C(CC(=O)Nc1ccc2ccccc2c1)=N\NC(=O)c1ccc(O)c(O)c1,5.4 µM (active)
10,Nc1ccc(Nc2ccccc2)c(S(=O)(=O)O)c1,4.02 µM (active)
11,O=[N+]([O-])c1c(Nc2cccc(O)c2)cc(Cl)c2nonc12,inactive
12,Cc1c(CCO)c(=O)n(C)n1C(=O)c1ccc(Cl)cc1,inactive
13,Cc1cc2nc3ccc(N(C)C)cc3nc2cc1N,90.6 µM (active)
14,COc1cc(/C=N/N=C2/C(=O)Nc3ccccc32)ccc1O,4.52 µM (active)
15,CCOc1cccc(=O)c2c(C)n(-c3ccc(C(=O)O)cc3)c(C)c12,inactive
16,CCS(=O)(=O)C1=NN2C(=N)/C(=C\c3ccc(OC(=O)c4ccco4)c(OC)c3)C(=O)N=C2S1,54.2 µM (active)
17,COc1ccc(C(=O)/C=C(\C)Nc2ccc(NC(C)=O)cc2)cc1,17.8 µM (active)
18,COc1ccc(-n2c(SCC(=O)Nc3ccc(Cl)cc3)nc(O)c(Cc3ccccc3)c2=O)cc1,inactive
19,N#C/C(=C/c1ccc(O)c(O)c1)c1nc2ccccc2[nH]1,5.71 µM (active)
20,O=C(O)CC(C(=O)O)N1C(=O)/C(=C/C=C/c2ccco2)SC1=S (centres undefined),inactive
21,NC(=O)N/N=C/c1ccc(N2CCOCC2)s1,10.7 µM (active)
22,CCSS(=O)(=O)c1cccc2cccnc12,inactive

row,Structure (SMILES),IC50
1,Cc1ccc(S(=O)(=O)Nc2c(O)ccc3ccccc23)cc1,70.6 µM (active)
2,COc1cc(/C=N/N(C)c2ccccc2)ccc1O,8.84 µM (active)
3,O=[N+]([O-])c1ccc(-[n+]2ccc3ccccc3c2)c([N+](=O)[O-])c1,inactive
4,Fc1ccccc1CSc1nnnn1-c1ccc2c(c1)OCO2,inactive
5,COc1cc(/C(C)=N/NC(=O)Cc2c(C)[nH][nH]c2=O)ccc1O,3.72 µM (active)
6,Cc1c(C(=O)Oc2ccc(-c3cnc4ccccc4n3)cc2)cccc1[N+](=O)[O-],inactive
7,N#Cc1c(NC(=O)CCC(=O)O)sc2c1CCCC2,inactive
8,NNC(=O)C(=O)Nc1ccc(O)cc1,5.13 µM (active)
9,CN=c1scc(C)n1/N=C/c1cc(Br)c(O)c(OC)c1,5.68 µM (active)
10,COc1c(F)c(F)c(C(=O)O)c(Nc2ccc(C)cc2)c1F,inactive
11,CN(C)c1ccc(Nc2nc(-c3cccnc3)cs2)cc1,5.96 µM (active)
12,Cc1cc(C)c2c(=O)n(CC(=O)NCCCN3CCN(c4ccccc4F)CC3)sc2n1,inactive
13,COc1ccc(C(C)=O)cc1COC(=O)CCNS(=O)(=O)c1ccc(C(C)=O)cc1,inactive
14,c1cncc(CNc2ccc3c(c2)OCO3)c1,7.3 µM (active)
15,C=CCOC(=O)C1=C[C@@H](c2ccc3c(c2)OCO3)C[C@@H](OCCCCO)O1,inactive
16,O=C(CSc1nc2ccccc2o1)N/N=C/c1ccc(O)c(O)c1,7.74 µM (active)
17,CCOC(=O)C1CCN(c2nc(N)c3c(N)nc(SCC(=O)O)cc3c2C#N)CC1,inactive
18,Cc1ccc(NC(=O)CN2C(=O)N/C(=C/c3cc(C)n(-c4cccc(C(=O)O)c4)c3C)C2=O)cc1,inactive
19,Cc1ccc(N(C=NC#N)CC(=O)N2CCN(c3ccccc3)CC2)cc1,inactive
20,COc1cc(/C=N/NC(=O)c2nc(C)cc(C)n2)ccc1O,2.74 µM (active)
21,Cc1cc(C(=O)c2cccs2)c(N)s1,32.8 µM (active)
22,O=C(Cn1cnc2c(nnn2Cc2ccccc2)c1=O)Nc1ccc2c(c1)OCCO2,inactive

row,Structure (SMILES),IC50
1,Cc1ccsc1C(=O)N1CCCC(CCC(=O)N2CCN(c3ccccn3)CC2)C1 (centres undefined),inactive
2,C/C(=N/NC(=O)CSc1nc2ccccc2n1C)c1ccc(O)cc1,6.92 µM (active)
3,Cc1ccc(C(C)NC(=S)NCc2ccc(F)cc2)cc1C (centres undefined),33.9 µM (active)
4,COc1cc(/C=C2\SC(=S)N(NS(=O)(=O)c3ccc(C)cc3)C2=O)ccc1O,8.48 µM (active)
5,O=C1NC(=S)SC1=C1CCCC1,inactive
6,O=C(c1ccccc1)N1CCN(c2ccc(NCc3ccc4c(c3)OCO4)cc2)CC1,5.7 µM (active)
7,CCN(CC)c1ccc(/C=C2\C(=O)N(c3nnc(C)c(=O)[nH]3)N=C2C)cc1,inactive
8,Cc1ccc(C)c(-n2c3nc(=O)[nH]c(=O)c-3cc3cc([N+](=O)[O-])ccc32)c1,inactive
9,O=C1OC2(c3ccccc31)c1cc(I)c(O)c(I)c1Oc1c2cc(I)c(O)c1I,inactive
10,COc1ccc2c(=O)c3c(=O)n(Cc4ccco4)c(-c4ccco4)nc3oc2c1,inactive
11,NS(=O)(=O)c1cc(C(=O)NC2CCSc3ccccc32)ccc1Cl (centres undefined),inactive
12,Cc1c(Br)c(=O)oc2c(Br)c(O)c(O)cc12,25.2 µM (active)
13,Cc1ccc(NC(=O)COc2ccc(/C(N)=N/O)cc2)cc1C,29.6 µM (active)
14,COc1c(O)ccc2c1CN1CCc3cc4c(cc3C1C2)OCO4 (centres undefined),inactive
15,COc1cc(C2C(C#N)=C(N)Oc3n[nH]c(-c4cccnc4)c32)cc(Br)c1O (centres undefined),16.7 µM (active)
16,CC(NC(=O)Nc1ccc(O)cc1)(C(F)(F)F)C(F)(F)F,6.77 µM (active)
17,COc1cc(/C=N/NC(=O)c2cc(C3CC3)[nH]n2)ccc1O,3.26 µM (active)
18,CCc1c(C(=O)c2ccc(Cl)cc2)oc2c(C)c3oc(=O)cc(C)c3cc12,inactive
19,COC(=O)CSc1nnc(CNc2ccc(OC)cc2)n1C,19.3 µM (active)
20,Cc1cccc(-n2c(O)c(C=Nc3ccc(O)cc3)c3ccccc3c2=O)n1,3.7 µM (active)
